High-throughput results as filed in PubChem BioAssay.
DNA FID counter – fluorescent intercalator displacement, NS3 helicase counter-screen; DNA fluorescent intercalator displacement, fluorescence; inhibition, % at 7.9 µM; 290,000 tested, 0.17% active; AID 1845; in the data active means inhibition above about 37%;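 further: 0% = vehicle and 100% = reference compound; higher means more ethidium bromide displaced from hairpin DNA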
KLF5 inh – inhibitors of KLF5 expression. DLD-1 KLF5 promoter-luciferase reporter, luminescence. inhibition, % at 5 µM. 290,000 tested, 0.23% active. AID 1700;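 active means inhibition above a per-plate limit of that plate's mean compound inhibition plus 3 SD, cut at about 60% in these data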;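 further: 0% = DMSO wells and 100% = LY294002 at 200 µM; higher means less KLF5 promoter-driven luciferase light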
GPR7 antag – human neuropeptides B/W receptor 1 antagonism. GPR7-expressing cells, fluorescence antagonist assay. inhibition, % at 4.4 µM. P48145. 290,000 tested, 1.1% active; in the data active means inhibition above about 16%, passing the limit was not always enough;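 further: cells stimulated with the agonist NPW; 0% = agonist with vehicle and 100% = vehicle without agonist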
Target sequence (P48145 whole entry, looked up): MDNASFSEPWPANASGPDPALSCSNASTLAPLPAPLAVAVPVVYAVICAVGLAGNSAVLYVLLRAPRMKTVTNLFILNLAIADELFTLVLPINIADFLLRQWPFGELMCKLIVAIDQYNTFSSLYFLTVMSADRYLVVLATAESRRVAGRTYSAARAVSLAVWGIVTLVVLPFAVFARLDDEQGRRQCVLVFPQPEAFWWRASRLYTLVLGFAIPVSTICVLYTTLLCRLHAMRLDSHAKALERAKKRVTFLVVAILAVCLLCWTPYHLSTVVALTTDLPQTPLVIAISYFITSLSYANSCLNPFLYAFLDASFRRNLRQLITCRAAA
Ba/F3 V617F tox – loss of viability in JAK2V617F-driven Ba/F3 cells; Ba/F3 EpoR-JAK2V617F viability, ATP luminescence; inhibition, % at 5.6 µM; AID 1446; 220,000 tested, 1.1% active;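 active means inhibition above the campaign mean plus 3 SD over all tested compounds, cut at about 24% in these data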;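 further: cytokine-independent growth of Ba/F3 cells driven by EpoR plus mutant JAK2; 0% = DMSO-treated cells and 100% = JAK inhibitor I control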
BaF3 tox – counter-screen for JAK2V617F inhibitors: parental Ba/F3 viability inhibitors. CellTiter-Glo ATP luminescence. 220,000 tested, 1.1% active. inhibition, % at 5.6 µM;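 active means inhibition above a per-campaign cutoff, the mean inhibition of all tested compounds plus 3 SD, cut at about 27% in these data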;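 further: 0% = DMSO wells and 100% = JAK Inhibitor I control wells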
IEC-6 cytotox – kills IEC-6 intestinal cells in KLF5 counter-screen. inhibition, % at 5 µM. IEC-6 cytotoxicity, luminescence viability. 290,000 tested, 0.78% active;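 further: 0% = plate median of test compound wells and 100% = cytotoxic reference compound wells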
GPR7 antag cf – confirmation of human GPR7 antagonists; AID 1952; 2,400 tested, 52% active; inhibition, % at 4.4 µM; GPR7-expressing cells, calcium fluorescence antagonist mode; shares compounds with GPR7 antag; in the data active means inhibition above about 24%;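 further: stimulated with the GPR7 agonist NPW; 0% = agonist plus vehicle and 100% = vehicle alone without agonist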
MCHR1 antag – MCHR1 (human) antagonism in GPR7 counter-screen; shares compounds with GPR7 antag; MCHR1-expressing cells, fluorescence antagonist assay; inhibition, % at 4.4 µM; 2,400 tested, 62% active;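 further: 0% = vehicle with agonist and 100% = vehicle without agonist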
The depositor's hits bear a star; . = not tested or not shown. Most compounds without a hit are left out; they make up all but 2.6% or so of the library. Unless noted, no stated cut-off is given here; in the data, active means inhibition above about 22%; inactive means the rest.

SMILES	DNA FID counter	KLF5 inh	GPR7 antag	Ba/F3 V617F tox	BaF3 tox	IEC-6 cytotox	GPR7 antag cf	MCHR1 antag
Cc1ccc(NCN2C(=O)C(=O)c3ccccc32)nc1	-6	4	0	4	5	3	.	.
Cc1cc(C)c(S(=O)(=O)N(C)CC(=O)NCc2ccncc2)c(C)c1	-5	-1	27*	-2	4	-2	5	0
CC(C)C[C@H](NC(=O)N1CCn2c1nc1ccccc12)C(=O)NCC1CCCO1 (some centres not stated)	-33	-6	-7	.	.	3	.	.
CCOC(=O)N/N=C/c1cn(CCCOc2ccc(C)cc2)c2ccccc12	-21	-36	11	-2	5	-9	.	.
CC(=O)C1=C(O)C(=O)N(Cc2ccccc2)C1c1ccc(N(C)C)cc1 (configuration not stated)	-30	-26	-17	.	.	-8	.	.
COc1ccc(CCNC(=O)COC(=O)c2ccc(Br)o2)cc1OC	-7	-4	29*	-1	4	2	-14	16
CCN(CC)c1nc(Nc2ccccc2)nc(Oc2ccc(=O)n(C)n2)n1	-13	2	23*	-5	3	7	-12	-19
O=C(Cn1cnc2cc([N+](=O)[O-])ccc2c1=O)Nc1cccc2ccccc12	9	8	25*	-4	-3	-4	17	1
O=C1C2C3c4ccccc4C(c4ccccc43)C2c2nc3ccccc3n21 (configuration not stated)	-6	-10	22*	0	8	0	8	32*
CCN(CC)C(=O)C1CC(=O)N(c2ccc(F)c(Cl)c2)C1 (configuration not stated)	-5	8	22*	-1	5	-3	6	-1
O=C(NCCc1ccccc1F)C1CCCN1S(=O)(=O)c1ccc2ccccc2c1 (configuration not stated)	-36	-50	23*	-1	3	-1	10	22*
CC(C)=NOCC(=O)Nn1c(COc2c(C)cccc2C)nc2ccccc2c1=O	-23	4	26*	.	.	-1	-16	-3
Cc1ccc(-n2nnnc2SC(C)C(=O)Nc2ccccc2-c2ccccc2)cc1 (configuration not stated)	-17	14	-5	0	3	13	.	.
CC1C=CCC2C(=O)N(c3ccc(OC(=O)c4cccs4)cc3)C(=O)C12 (configuration not stated)	-16	-6	5	-3	-1	3	.	.
COc1ccc(-c2cc(C)no2)cc1S(=O)(=O)N1CCOc2ccccc21	-22	-22	23*	.	.	6	13	18
CC(C)(C)c1ccc(C(=O)Nc2c3c(nn2C(C)(C)C)CS(=O)(=O)C3)cc1	-38	-37	26*	.	.	7	15	23*
Cc1c(NC(=O)c2noc(C(C)C)c2[N+](=O)[O-])c(=O)n(-c2ccccc2)n1C	-6	-83	-3	-5	6	-8	.	.
NS(=O)(=O)c1ccc2nc(NC(=O)Nc3ccc(F)cc3)sc2c1	5	-71	34*	.	.	4	50*	15
CC(C)Nc1nnc(SCc2cc(=O)n3ccsc3n2)s1	-7	-9	25*	-1	6	-5	-4	-12
O=C(NCCCc1ccc(F)cc1)C1CCC(=O)N(CCCN2CCCC2=O)C1 (configuration not stated)	-14	-6	35*	.	.	-13	-2	4
FC(F)(F)c1cccc(Cn2c3[n+](c4ccc(C(F)(F)F)cc42)CCCCC3)c1	9	-5	24*	-2	8	0	24*	18
Nc1ccc2oc(-c3ccccc3Cl)nc2c1	2	-58	0	3	4	1	.	.
COc1cc(C2C(C(=O)c3ccc(C)o3)=C(O)C(=O)N2c2cc(C)on2)ccc1OCc1ccccc1 (configuration not stated)	-47	-18	-13	.	.	-4	.	.
CCCc1ccc(-c2ccc(F)c(N)c2)nc1	-9	-13	2	-3	3	4	.	.
CCN(CC)c1c([N+](=O)[O-])c(=O)n(C)c2ccccc12	-5	-17	-28	-3	4	0	.	.
SMILES	DNA FID counter	KLF5 inh	GPR7 antag	Ba/F3 V617F tox	BaF3 tox	IEC-6 cytotox	GPR7 antag cf	MCHR1 antag
Cc1ccccc1Nc1nc(NCc2ccco2)c2ccccc2n1	27	-72	27*	8	7	12	14	63*
COC(=O)c1ccc(CSCc2ccc(C#N)cc2)cc1	-19	-10	48*	.	.	-3	55*	56*
CN(C)c1ccc(N=C/C=C2\N(C)c3ccccc3C2(C)C)cc1	3	-116	-4	2	11	3	.	.
COc1ccc(C2Nc3ccccc3C(=O)N2Cc2ccco2)cc1COc1ccc(F)cc1 (configuration not stated)	-29	-4	27*	-5	-2	3	29*	25*
COc1ccc(OC)c(NC(=O)CC2C(=O)NCCN2C(=O)c2ccccc2)c1 (configuration not stated)	-12	-43	-14	.	.	8	.	.
CC#CCN(CC#CC)S(=O)(=O)c1ccc(-n2cnnn2)c(OC)c1	-12	-8	24*	-2	4	-6	11	5
COc1ccc(N(C)S(=O)(=O)c2cccc(C(=O)N(C)Cc3ccc(C)o3)c2)cc1	-36	14	25*	0	7	-11	31*	26*
C#CC(CO)N(CCN(Cc1ccccc1)C(C#C)CO)Cc1ccccc1 (configuration not stated)	-40	-16	.	-3	4	-3	.	14
O=S(=O)(NCCN1CCOCC1)c1ccc2c(c1)OCCO2	-3	7	-7	0	-1	2	.	.
O=C1CCCN2N=C(SCC(=O)N3N=C(c4ccc(Br)cc4)CC3c3ccc(F)cc3)SC2=N1 (configuration not stated)	-22	-20	22*	-3	7	1	-11	-2
CCOc1ccccc1NC(=O)Cn1nnc(C(=O)NCCc2ccc(OC)c(OC)c2)c1N	-33	-24	-15	-3	4	-4	.	.
O=C(NCCC1=CCCCC1)c1ccc(Cl)c(S(=O)(=O)N2CCCCC2)c1	-35	-42	50*	.	.	-2	44*	50*
O=C(NC(NC(=S)Nc1ccccc1)C(Cl)(Cl)Cl)c1cccc(Cl)c1 (configuration not stated)	0	-18	34*	1	2	3	47*	54*
Fc1ccc(CNCCC(Cc2ccccc2)c2ccco2)cc1 (configuration not stated)	14	7	29*	3	5	8	44*	40*
CCOc1cc(/C=N/NC(=O)C(=O)NCCCOC(C)C)cc(Br)c1O	-19	2	-13	4	7	3	.	.
COc1ccc(-n2cc(CN[C@H]3CCCCNC3=O)c(-c3cccc(F)c3)n2)cc1	9	-5	0	-1	-1	4	.	.
